In the library only some 4.2% were active in any assay of this set; here they are far more common.
hgDAF12 agonist = H. glycines DAF-12 receptor agonists, primary screen, cell-based, luminescence, HEK293, GAL4 fusion, UAS-luciferase; HEK293 GAL4-hgDAF12 UAS-luciferase reporter, agonist luminescence; normalized to butyrate control; activation, % at 6.8 µM; Nuclear hormone receptor DAF-12 (Heterodera glycines), GAL4 fusion; 370,000 tested, 1.8% active;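 active = activation above a cutoff set at the mean of all screened compounds plus 3 SD, cut at about 10% in these data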;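 note: 0% = DMSO wells and 100% = sodium butyrate wells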
hcDAF-12 act = H. contortus DAF-12 nuclear receptor activators, primary screen, cell-based, luminescence, HEK293, lit1-tk-luc reporter; activation, % at 6.8 µM; 370,000 tested, 1.4% active; HEK293 hcDAF-12 lit1-tk-luc reporter; 0% DMSO, 100% Δ7-dafachronic acid;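 active = activation above the mean of all tested compounds plus 3 SD, cut at about 5.5% in these data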;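 note: 100% = response to 3 µM Δ7-dafachronic acid high control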
DAX1 inh = DAX1 (NR0B1) inhibitors on StAR promoter, primary screen, cell-based, luminescence, SF-1 (NR5A1), full-length DAX-1; HEK293T StAR-luciferase reporter, SF-1/DAX-1 repression relief; inhibition, % at 6.8 µM; 370,000 tested, 1.1% active; AID 652010, 2013;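 active = inhibition above the mean over all tested compounds plus 3 SD, cut at about 3.6% in these data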;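 note: 0% = DAX-1 cells with DMSO and 100% = cells lacking DAX-1 with DMSO; higher inhibition means more luminescence from relief of DAX-1 repression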
ssDAF12 agonist = S. stercoralis DAF-12 nuclear receptor activators, primary screen, cell-based, luminescence, HEK293, GRIP1 co-expression, lit1-tk-luc. activation, % at 6.8 µM. 370,000 tested, 1% active. HEK293 ssDAF-12/GRIP1 lit1-tk-luc reporter; % of 3 µM dafachronic acid response. Nuclear hormone receptor DAF-12 (Strongyloides stercoralis);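 active = activation above the mean over all tested compounds plus 3 SD, cut at about 0.9% in these data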;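 note: 0% = DMSO-only wells and 100% = 3 µM delta7-dafachronic acid wells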
SMARCA2 act = SMARCA2 (BRM) function activators, primary screen, cell-based, luminescence, high throughput; MG213 cells, MMTV-luciferase reporter, dexamethasone, overnight; activation, % at 9.1 µM; 370,000 tested, 1% active; AID 652017, 2013; in the data active = activation above about 7.8%;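 note: 0% = vehicle wells and 100% = reference activator wells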
hgDAF12 conf = H. glycines DAF-12 receptor agonists, confirmation, cell-based, luminescence, HEK293, GAL4-LBD fusion. shares compounds with hgDAF12 agonist. 3,300 tested, 80% active. AID 743050, 2013. HEK293 GAL4-hgDAF12 luciferase reporter, agonist mode; percent of butyrate response. activation, % at 6.8 µM;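 active = mean activation over triplicate wells above the hit cutoff derived from the earlier primary screen, cut at about 11% in these data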;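 note: 0% = DMSO low control and 100% = 2 mM sodium butyrate high control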
LXRb DAF12 ctr = LXR agonists, Gal4 luciferase reporter, confirmation, counter-screen for hgDAF-12 agonist project, cell-based, luminescence, HEK293, H. glycines campaign; shares compounds with hgDAF12 agonist; 24 h; activation, % at 6.8 µM; 3,300 tested, under 10 active; AID 743051, 2013;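 active = mean activation of the triplicate above a set limit carried over from the primary screen, none filed active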
Target sequence (P55055 whole entry, looked up, the tested form may be a part): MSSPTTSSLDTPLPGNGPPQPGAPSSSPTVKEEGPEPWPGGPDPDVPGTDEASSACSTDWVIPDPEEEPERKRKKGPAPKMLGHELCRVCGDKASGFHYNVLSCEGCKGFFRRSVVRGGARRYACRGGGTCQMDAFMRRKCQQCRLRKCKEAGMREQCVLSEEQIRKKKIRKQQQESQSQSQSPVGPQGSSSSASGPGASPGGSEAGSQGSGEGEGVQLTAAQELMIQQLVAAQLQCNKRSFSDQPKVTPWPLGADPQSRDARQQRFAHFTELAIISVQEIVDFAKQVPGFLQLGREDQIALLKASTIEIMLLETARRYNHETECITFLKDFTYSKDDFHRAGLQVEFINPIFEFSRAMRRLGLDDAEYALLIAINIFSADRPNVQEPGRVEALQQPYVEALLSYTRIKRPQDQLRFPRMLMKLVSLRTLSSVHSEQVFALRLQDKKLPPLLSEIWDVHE
Starred values were filed as active, the others as inactive; x = not tested or not shown.

SMILES | hgDAF12 agonist | hcDAF-12 act | DAX1 inh | ssDAF12 agonist | SMARCA2 act | hgDAF12 conf | LXRb DAF12 ctr
COCC(=O)Nc1ccc(S(=O)(=O)Nc2onc(C)c2C)cc1 | 0 | 0 | -1 | -1 | -1 | x | x
CCNC(=S)NN=C1CCC(C(C)(C)C)CC1 (stereo unspecified) | 4 | -1 | 0 | -1 | 0 | x | x
COc1cccc(-n2nnc3c(=O)n(CC(=O)N4CCC(C)CC4)cnc32)c1 | 0 | -2 | -1 | -1 | -4 | x | x
COC(=O)C1CN(Cc2ccccc2)CCS(=O)(=O)N1Cc1ccccc1 (stereo unspecified) | 2 | -1 | 0 | -1 | 4 | x | x
COc1ccc(-c2c(Cc3ccccc3)nc(NC(=O)c3ccccc3)n2Cc2ccc(OC)cc2OC)cc1 | 4 | 2 | 0 | -1 | -2 | x | x
COc1ccc(-c2cc(C(=O)Nc3ccc4c(c3)OCO4)no2)cc1 | 0 | -2 | 0 | 0 | -3 | x | x
c1coc(-c2nc3ccccc3s2)c1 | 9 | 4 | 1 | 1 | -4 | x | x
COCCCNc1ccn2nc(-c3cc(OC)c(OC)c(OC)c3)cc2n1 | -1 | 0 | -2 | -1 | -4 | x | x
CCCCNc1ncnc2c1cnn2-c1ccccc1 | 20* | 3 | 0 | 0 | 0 | 17* | 1
CCN(CC)c1ccc(/C=N/NC(=O)c2cnccn2)cc1 | 18* | 1 | 0 | 0 | 6 | 18* | 0
CC(C)(C)S(=O)N1Cc2cc(C(=O)NCc3ccc4c(c3)OCO4)nc(-c3cccc(-c4ccccc4)c3)c2[C@@H]1CCO (stereo partly specified) | -1 | 1 | -4 | -1 | -5 | x | x
CN(C)c1ccc(C2=NOC(CN3C(=O)c4ccccc4S3(=O)=O)C2)cc1 (stereo unspecified) | 13* | 5 | 3 | 0 | 5 | 18* | 1
CCCNC(=O)c1oc2ccc3c(c2c1C)C(=O)CC(C)(C)O3 | 16* | 3 | 3 | 0 | 3 | 13* | 1
c1ccc(CSc2ccc(-c3ccccn3)nn2)nc1 | 16* | 3 | 3 | 0 | 4 | 10 | 1
N#Cc1nc(-c2ccc(OCc3ccccc3)cc2)oc1NCc1ccco1 | 1 | 0 | 0 | -1 | -5 | x | x
S=C1NC2(CCCCC2)Nc2ccccc21 | 1 | 2 | 0 | 0 | 3 | x | x
CC(CCc1ccccc1)NC(=O)CN1CCOc2ccccc21 (stereo unspecified) | 1 | 3 | 0 | 0 | -1 | x | x
Cc1ccc(N=Nc2ccc(O)cc2)c(Br)c1 | 15* | 5 | 3 | 1 | 6 | 16* | 1
C#CCN1C(=O)S/C(=C/c2cc(C)n(CC)c2C)C1=O | 18* | 5 | 3 | 0 | 7 | 20* | 1
O=C(NNC(=S)Nc1ccccc1)c1ccc(O)cc1 | 15* | 2 | 3 | 0 | 6 | 12* | 1
O=C(N/N=C/c1ccc(Cl)cc1Cl)c1cccc(F)c1 | 15* | 4 | 3 | 0 | 4 | 15* | 1
O=C(Nc1ccccc1)c1cc2ccccc2c(=O)s1 | 18* | 4 | 2 | -1 | 1 | 14* | 1
COc1ccc(NC(=O)c2cc(C3CCCCN3C(=O)c3ccccc3)on2)c(C)c1 (stereo unspecified) | -1 | -4 | -1 | -1 | -4 | x | x
O=C(N/N=C\c1ccc2c(c1)OCO2)c1ccco1 | 14* | 2 | 3 | 1 | 6 | 12* | 1
COc1ccc2nc(NC(=O)c3ccc(F)cc3)sc2c1 | 14* | 0 | 2 | 0 | 1 | 13* | 1
SMILES | hgDAF12 agonist | hcDAF-12 act | DAX1 inh | ssDAF12 agonist | SMARCA2 act | hgDAF12 conf | LXRb DAF12 ctr
Cc1csc(NC(=O)c2ccc3c(c2)OCO3)n1 | 17* | 4 | 2 | -1 | 5 | 16* | 1
Cc1ccc(NCCC(=O)c2cccs2)cc1C | 15* | 4 | 2 | 1 | 3 | 15* | 1
CCOc1ccc(CN(CCC#N)C(=S)NC(=O)c2ccccc2)cc1 | 17* | -2 | -1 | -1 | -2 | -2 | 0
C=CCN1C(=O)[C@@H](CC(=O)N2CCSCC2)[C@]2(C(=O)OC)CCCCC=C12 | 17* | 1 | 0 | -2 | -2 | 0 | 0
CC(=O)Nc1ccc(-c2csc(NC(=O)CCNC(=O)c3ccco3)n2)cc1 | -1 | 0 | -1 | -1 | -2 | x | x
Cc1ccc(C(=O)Nc2cc3c(cc2Cl)OCCCO3)cc1 | 17* | 4 | 2 | 1 | 3 | 13* | 0
CCOC(=O)[C@]12CCCCC/C=C\1N(Cc1ccc(OC)cc1)C(=O)[C@H]2CC(=O)N1CCN(C(=O)c2ccco2)CC1 | 0 | -4 | -1 | -1 | -4 | x | x
O=C(NCCN1CCC(n2c(=O)[nH]c3ccccc32)CC1)c1ccc(Cl)cc1Cl | 0 | -2 | -1 | -1 | -6 | x | x
COc1ccccc1NC(=O)Nc1ccc(C(=O)N2CCCCC2)cc1 | 14* | 1 | 2 | 0 | 8 | 11* | 0
Cc1ccc(C(=O)Nc2nnc(-c3ccco3)o2)cc1 | 14* | 5 | 3 | 0 | 2 | 10 | 0
Cc1ccc(Nc2ncnc(N)n2)cc1 | 19* | 2 | 0 | -1 | -3 | 5 | 0
S=C(NCCc1ccc(Cl)cc1)NC1CC1 | 16* | -1 | 0 | -1 | 5 | 2 | 0
COC(=O)[C@]12CCCCC=C1N(CCC1=CCCCC1)C(=O)[C@H](CC(=O)N1CCCC1)C2 | -1 | -2 | -1 | -2 | -1 | x | x
COc1ccc(C(=O)c2sc(Nc3ccc(NC(C)=O)cc3)nc2C)cc1 | -2 | -3 | 0 | -2 | -6 | x | x
Cc1nn(C)cc1/C=C/C(=O)c1ccccc1 | 18* | 5 | 3 | 0 | 1 | 16* | 1
COc1ccc(NC(=O)c2cn(-c3ccccc3)nc2-c2cc3ccccc3o2)cc1 | 0 | 0 | -1 | -2 | 1 | x | x
CCC(/C=N/NC(=O)c1ccccc1F)CC | 18* | 1 | 2 | -1 | 6 | 1 | 0

Screens: PubChem, The Scripps Research Institute Molecular Screening Center
